Screens from PubChem BioAssay.
GLP-1R agonist – qHTS of GLP-1 Receptor Agonists | Potency, µM (doses to about 45.6 µM), for inactives: at the highest dose activation, usual class: activators | 380,000 tested, 0.007% active | Glucagon-like peptide 1 receptor (Homo sapiens), P43220 | HEK293 GLP-1R CRE-luciferase, luminescence, 4-6 h; cells express a hypersensitive GLP-1R form; note: % of control where 0% means no effect
Target sequence (P43220 whole entry, looked up): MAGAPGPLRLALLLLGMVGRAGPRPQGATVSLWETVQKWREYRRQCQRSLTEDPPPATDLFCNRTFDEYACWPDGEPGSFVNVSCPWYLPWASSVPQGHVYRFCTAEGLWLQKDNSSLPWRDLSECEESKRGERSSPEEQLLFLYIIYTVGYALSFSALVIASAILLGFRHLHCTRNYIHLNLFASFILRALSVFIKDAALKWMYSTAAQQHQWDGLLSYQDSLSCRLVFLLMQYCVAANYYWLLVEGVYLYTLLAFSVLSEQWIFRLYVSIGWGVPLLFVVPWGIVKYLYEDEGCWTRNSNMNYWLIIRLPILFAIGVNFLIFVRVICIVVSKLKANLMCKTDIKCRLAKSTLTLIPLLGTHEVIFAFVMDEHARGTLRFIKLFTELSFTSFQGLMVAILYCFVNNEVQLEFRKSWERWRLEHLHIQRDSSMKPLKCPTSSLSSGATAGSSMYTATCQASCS
BRCA1 expr up – qHTS Assay to Identify Small Molecule Activators of BRCA1 Expression. MCF7-BRCA1-FFLuc reporter, luminescence, 48 h; response scale: scaled: vehicle 0%, 10 µM genistein 100%. Potency, µM (titrated, usually from 46.1 µM), for inactives: at the highest dose activation, actives largely listed as activators. 380,000 tested, 1.1% active; note: nearly all actives have a fitted effect of over 80% in size
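First, MCF7-BRCA1-FFLuc cells (2000/well) attach for 2 h; next, compounds are pin-added and incubated 48 h at 37 °C; finally, luciferase reagent is added and luminescence read after 15 min.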
a7 integrin act – qHTS for Activators of Integrin-Mediated Alleviation for Muscular Dystrophy; AID 624291, 2012; 350,000 tested, 0.064% active; Potency, µM (top dose mostly 38.3 µM), without a hit: at the highest dose activation, actives largely listed as activators; alpha7betagal myoblasts, beta-gal FDG fluorescence, 48 h;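 note: 100% = response of the positive control SU9516; nearly all actives have a fitted effect of over 60% in size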
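Alpha7betagal+/- myoblasts (passage 13) were plated 16-24 hr, then exposed to compounds (1:260 dilution of DMSO stock) for 48 hours at 37C. After MPER lysis, β-galactosidase reporter activity was read as FDG fluorescence (ex 480/em 540) after 30 minutes.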
GLP1R inv ag – qHTS of GLP-1 Receptor Inverse Agonists (Inhibition Mode); Glucagon-like peptide 1 receptor (Homo sapiens), P43220; HEK293 GLP-1R CRE-luciferase, luminescence, 24 h; GLP-1R form is constitutively active; Potency, µM (doses to about 38.3 µM), without a hit: at the top dose activity change, negative = inhibition, usual class: inhibitors; 410,000 tested, 1.6% active; note: % is set by controls: 0 for no effect and ±100 for the full control effect; nearly all actives have a fitted effect of over 55% in size
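Constitutively active GLP-1R drives a cAMP-responsive luciferase in stably transfected HEK293 cells; test compounds are added after overnight (12 h) attachment and left 24 hr, and signal loss in luminescence marks inhibition.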
GLP1R cytotox – qHTS of GLP-1 Receptor Inverse Agonists: Cytotox Screen; Potency, µM (highest dose often 38.3 µM), for inactives: at the top dose activity change, negative = inhibition, hits mostly inhibitors; 410,000 tested, 0.13% active; AID 624418, 2012; HEK293 cAMP-luciferase reporter cells, luminescence, 24 h;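 note: loss of luciferase light is scored as toxicity; % is set by controls: 0 for no effect and ±100 for the full control effect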
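1536-well qHTS counterscreen of the MLSMR; 200 cells/uL, 12 h pre-incubation, 23 nL cpd, 24 h at 37 deg C 5% CO2, luciferase detection reagent, 12 min RT, luminescence. Inhibition = undesired.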
* = called active by the depositor; ? = inconclusive; . = not tested or not shown; [ ] = another dose, or the depositor's remark. Only some compounds are listed: those with a hit (about 2.7% of all), similar ones and a draw of the others. Calls come from the whole dose curve; as a rule, active = well fitted curve in the direction sought with a large enough effect; inconclusive = small, poorly fitted or top-dose-only effect, or another doubt; inactive = no such curve, though single readings can be large; an effect the other way counts as inactive or inconclusive. Potency is the fitted concentration of half-maximal effect.

SMILES	GLP-1R agonist	BRCA1 expr up	a7 integrin act	GLP1R inv ag	GLP1R cytotox
Oc1ccc(-c2nc3ccc4ccccc4c3c3c2CCC3)cc1O	-11%	-98%	-68%	4µM*	?
Cc1ccc(C2CC(=O)NC(SCc3ccccc3)=C2C#N)cc1 (configuration not stated)	6%	-23%	78%	8.9µM*	-7%
Cc1ccc(Nc2nc(COC(=O)COc3ccc(C=O)cc3)cs2)cc1	4%	?	-16%	-10%	16%
COc1ccc(C(=O)OCC(=O)c2ccc[nH]2)c(OC)c1	21%	8.9µM*	12%	1%	-1%
Cc1ccc(NS(=O)(=O)c2ccc(C(=O)N3CCCN(C)CC3)cc2)cc1	0%	-10%	-10%	5.6µM*	0%
O=C(N/N=C1/CCc2ccccc21)C1CC1	9%	18%	21%	13%	4%
Cn1c(Cl)cnc1C1CC(=O)c2cc(Cl)ccc2O1 (configuration not stated)	-4%	-82%	-52%	3.5µM*	7.9µM*
Cc1ccc(C(=O)N2CCc3ccccc32)cc1	3%	11µM*	21%	?	2%
C=C1C=C(C(F)F)n2ncc(C(=O)NCc3ccc(Cl)cc3)c2N1	.	-6%	.	.	.
CCOC(=O)C1=C(c2ccccc2)NC(N)=NC1c1ccc(OCc2ccc(C(=O)OC)cc2)cc1 (configuration not stated)	8%	-42%	-50%	8.9µM*	?
NC(=O)CSc1nc2cc3c(cc2c(=O)n1CCCCCC(=O)NCc1ccc2c(c1)OCO2)OCO3	.	.	.	0%	4%
CC(C)CC(=O)Nc1ccc(Nc2ccccc2)cc1	-17%	48%	13%	?	-22%
O=C(NCC(c1ccco1)N1CCCCC1)c1ccc(S(=O)(=O)Nc2ccccc2)cc1 (configuration not stated)	17%	-17%	-19%	?	-8%
Cc1nc2c(sc(=S)n2Cc2ccco2)c(=O)n1CC(=O)Nc1cc(F)ccc1F	-4%	-10%	-8%	1.4µM*	-10%
CCn1c(=O)c(C(=O)CN(C)Cc2ccc(F)cc2)c(N)n(Cc2ccccc2)c1=O	-1%	-34%	-27%	8.9µM*	-17%
CCCOc1ccc(CNC(=O)c2[nH]c3cc(OC)ccc3c2Sc2ccccc2)cc1	.	.	.	1%	-7%
CC1(C)Cc2c(sc(NC(=O)COc3ccc(Cl)cc3)c2C#N)C(C)(C)N1	17%	-1%	-54%	5.6µM*	0%
Cc1ccc(C2=C(CC(=O)O)C(=O)CC2)cc1	5%	-15%	4.5µM*	9%	-6%
O=C(NCCc1ccccc1)c1ccc(NC(=O)C2CC2)cc1	4%	?	-4%	2%	2%
O=C(Nc1ccc2c(c1)OCO2)c1cccc(F)c1	14%	11µM*	-24%	3%	-9%
Cc1ccc(NC(=O)COC(=O)c2ccccc2OCC(=O)N(C)C)cc1	.	7%	.	.	.
CC(=O)Nc1ccc(NS(=O)(=O)c2c(C(=O)N3CCC(C)CC3)c(C)n(C)c2C)cc1	.	.	.	14%	-16%
COC(=O)C1[C@@H](OC)C(OC(=O)COc2ccc(OC)cc2)C[C@@H]2CN3CCc4c([nH]c5cc(OC)ccc45)[C@H]3C[C@H]12 (some centres not stated)	-3%	.	.	.	.
Cc1ncoc1C(=O)NC1CCCc2c1cnn2-c1cc(F)cc(F)c1 (configuration not stated)	7%	-13%	-5%	0%	-8%
O=C(NC1CCCCC1)C1COc2ccccc2O1 (configuration not stated)	8%	15%	-21%	-9%	11%
SMILES	GLP-1R agonist	BRCA1 expr up	a7 integrin act	GLP1R inv ag	GLP1R cytotox
CC(=O)Nc1cnc(-c2ccc3c(c2)OCO3)cn1	-1%	2.8µM*	.	-1%	-1%
CC(C)(C)CC(=O)Nc1ccc(Nc2ccccc2)cc1	3%	6.3µM*	0%	?	-24%
CCCCN1C(=O)C(=O)N(c2ccccc2)C1=S	5%	5µM*	-6%	6%	1%
COc1ccc(NC(=O)Nc2ccc(F)cc2F)cc1	11%	10µM*	10%	8%	1%
COc1ccc(C(=O)Nc2nc3ccc(OC)cc3s2)cc1	-7%	2.2µM*	?	-26%	?
CC(CCCN(C)C)C(Cc1ccccc1)c1ccccc1 (configuration not stated)	4%	-34%	-80%	11µM*	-8%
O=C(COc1ccc(Br)cc1CO)Nc1ccc(S(=O)(=O)N2CCCCC2)cc1	-3%	-14%	?	10µM*	-1%
O=C(Nc1ccc(F)cc1)C(NC1CCCCC1)c1ccccc1 (configuration not stated)	8%	4%	-8%	7.9µM*	19%
COc1ccc(Br)cc1[C@H]1[C@@H]2C=CCC[C@@]2(C)C(=O)N1Cc1ccccc1	5%	-19%	-8%	4.5µM*	-15%
C1=C(CCNc2ncnc3nc[nH]c23)CCCC1	-8%	6.3µM*	-24%	-13%	?
Cn1c(-c2ccccc2)cnc1SCC(=O)N1CCCc2ccccc21	0%	44%	18%	?	0%
CCN1CCN(Cc2ccc(NC(=O)c3cc(NC(=O)C(=O)c4c[nH]c5ccccc45)cc(OC)c3)cc2C(F)(F)F)CC1	-15%	-66%	-59%	10µM*	?
O=[N+]([O-])c1cc(Cl)ccc1-c1nc(-c2ccccc2)no1	-3%	2.8µM*	-10%	11%	2%
Cc1cccc(N2C(=O)CC(Sc3nc(C)c4c(n3)CCCC4)C2=O)c1 (configuration not stated)	22%	1%	-15%[7.66 µM]	-22%	5µM*
Cc1cc(Nc2cccc(Cl)c2)nc2ccc(NC(=O)Cc3ccc(Cl)cc3)cc12	-6%	-69%	.	5.6µM*	-24%
O=C(Nc1ccc(F)cc1)c1cc(S(=O)(=O)Nc2ccc(F)cc2)cs1	-17%	-46%	-12%	10µM*	-30%
Cc1ccc2c(c1)-c1c(cnn1CC(=O)O)CO2	-14%	-14%	-15%	3%	-6%
COc1ccc(C(=O)Cc2cc3ccccc3oc2=O)cc1	3%	4.5µM*	1%	10%	-13%
C[N+](C)(CCCCCC[N+](C)(C)C1c2ccccc2-c2ccccc21)C1c2ccccc2-c2ccccc21	-5%	.	.	.	.
COC(=O)c1sccc1S(=O)(=O)N(CC(=O)Nc1c(C)cccc1C)c1ccc(C)c(C)c1	.	.	.	?	-4%
Ic1ccc(Nc2nc(NCCN3CCOCC3)nc(N3CCOCC3)n2)cc1	.	-43%	.	.	.
